Measured values: PubChem BioAssay AID1569 (National Center for Advancing Translational Sciences (NCATS), 2009)
Records with an inconclusive call do not appear. Calls of active or inactive are those of the source. Calls follow the shape of the dose curve; as a rule, active = well fitted inhibition curve with a large enough effect; inconclusive = small, poorly fitted or top-dose-only effect, or effect the other way, or another doubt; inactive = no such curve, though single readings can be large or run the other way.

Test: Confirmation Concentration-Response Assay for lipid storage modulators; also: nearly all actives have a fitted effect of over 80% in size
Settings: Drosophila S3 cells, lipid droplet BODIPY/CellTracker ratio, 18-24 h; series mostly up to 46.1 µM
Text: NIH Molecular Libraries Probe Production Centers Network [MLPCN] NIH Chemical Genomics Center [NCGC] MLPCN Grant: 1 R03 MH085686-01 Assay Submitter (PI): Beller, Mathias; Max-Planck-Institut fur Biophysikalische Chemie NCGC Assay Overview: Storing lipids as a reservoir for energy or the anabolism of elementary metabolites is a common feature of probably all cells and is conserved from bacteria to humans. The universal cellular lipid storage organelle is the so-called lipid storage droplet (LD). Although ubiquitous, LDs share a simple structure composed of a hydrophobic core that harbors the storage lipids, which is shielded by a droplet-specific phospholipid monolayer to which proteins are attached. The current model of LD biogenesis involves an incorporation of the lipid core into the membrane leaflets of the endoplasmic reticulum (ER) followed by a subsequent budding-like maturation of a LD, which ultimately pinches off. Once released, LD volume can increase by localized lipogenesis or fusion of existing droplets. Storage lipids are re-mobilized enzymatically by lipase activity. Lipase regulation in the adipocyte is heavily studied and involves multiple components including catecholamine signaling, the LD-associated proteins Perilipin and comparative gene identification-58 (CGI-58) and at least two lipases named hormone sensitive lipase (HSL) and adipocyte triglyceride lipase (ATGL). LD regulation outside of the adipocyte is poorly understood and only few components are known. However, there is an urgent need to learn more about ectopic fat depots as mislocalized storage of lipids, for example in the liver or muscle, is an eminent health problem associated with insulin resistance or the metabolic syndrome. We developed a laser-scanning cytometer assay to enable 1,536-well screening and combined the results of the small molecules screen with an RNAi database based on lipid storage. Exo1 identified in the primary screen (AID 1519) and several analogs were measured in the lipid storage assay as 24-point concentration-response curves to confirm potency and SAR.
We dispensed 4 uL of cells at 1.25 x 10^6 cells/mL into LoBase Aurora COC 1,536-well plates (black walled, clear bottom) with a bottle-valve solenoid-based dispenser (Aurora) to obtain 5,000 cells/well. Triacsin C (Sigma-Aldrich T-4540), an inhibitor of long-chain fatty acyl CoA synthetase that blocks synthesis of triglycerides, was used as a positive control for lipid under-storage. A total of 23 nL of compound solution of different concentrations were transferred to the assay plates using a Kalypsys pin tool equipped with a 1,536-pin array containing 10-nL slotted pins (FP1S10, 0.457-mm diameter, 50.8 mm long; V&P Scientific). One microliter of oleic acid (400 uM) was added, and the plate was lidded with stainless steel rubber gasket lined lids containing pinholes. After 18-24 h incubation at 24 degree Celsius and 95% humidity, 4 uL of the dyes BODIPY 493/503 (Molecular Probes) and the Cell Tracker Red CMTPX dye (Molecular Probes) were added to the wells to stain lipid droplets and enumerate cell number, respectively. Fluorescence was detected by excitation of the fluorophores with a 488-nm laser on an Acumen Explorer (TTP Lab Tech). The total intensity in channel 1 (500-530 nm) reflected lipid droplet accumulation. Cells were detected using channel 3 (575- 640 nm) with 5-um width and 100-um depth filters. The ratio of the total intensity in PMT channel 1 over total intensity of channel 3 was also calculated. Percent activity was computed relative to an internal control (100% inhibited lipid droplet deposition due to the presence of 20 uM Triacsin C), which was added to 32 wells/plate.
Potency is read from the fitted curve at half-maximal effect.

Q: Which Potency does the source give for `COc1ccc(CCNC(=O)CSc2nc(O)cc(=O)[nH]2)cc1OC` here?
A: inactive

Q: Which Potency does the source give for `CSCCC(NS(=O)(=O)c1ccc2c(c1)OCCO2)C(=O)N(C)Cc1ccc(C)cc1` (stereo not given) here?
A: inactive

Q: For `CCCCCCCCn1c(=O)c(C(=O)OC)c(N)c2ccccc21`, which Potency is on record?
A: 7.91 µM (active)

Q: Which Potency does the source give for `c1ccc(-c2csc3ncnc(NCC4COc5ccccc5O4)c23)cc1` (stereo not given) here?
A: 1.99 µM (active)

Q: Which Potency does the source give for `Cc1cccc(NC(=O)CNC(=O)C23CC4CC(CC(Cl)(C4)C2)C3)n1` here?
A: 3.15 µM (active)

Q: Which Potency does the source give for `COc1ccc2c(c1)c1nnc(SCC(=O)N3C(C)CCCC3C)nc1n2C` (stereo not given) here?
A: 3.53 µM (active)

Q: With `CN(C1=C(N2CCOCC2)C(=O)c2ccccc2C1=O)c1ccccc1` as the compound, how does the Potency read?
A: 6.28 µM (active)

Q: For `Cc1nn(C)c(C)c1CN(Cc1nc(CCC(C)C)no1)C(C)C`, which Potency is on record?
A: 12.5 µM (active)

Q: Which Potency does the source give for `OCCNc1c2ccccc2nc2c(F)c(F)c(F)c(F)c12` here?
A: 8.65 µM (active)

Q: With `CCOc1ccc(CCNC(=O)COC(=O)CCc2cc(OC)c(OC)c(OC)c2)cc1OCC` as the compound, how does the Potency read?
A: inactive

Q: With `COc1ccc(CCNC(=O)c2noc(C(C)C)c2[N+](=O)[O-])cc1OC` as the compound, how does the Potency read?
A: inactive

Q: With `O=C(NC1CCCc2c1cnn2-c1ccc(F)cc1F)c1ccccn1` (stereo not given) as the compound, how does the Potency read?
A: 0.0112 µM (active)

Q: For `COc1ccc(CCNC(=O)c2ccccc2-c2ccccc2C(=O)O)cc1OC`, which Potency is on record?
A: inactive

Q: With `Cc1cc(Nc2ccccc2)nc(NCc2ccccc2)n1` as the compound, how does the Potency read?
A: 11.2 µM (active)

Q: For `CCOC(=O)C1CCN(C(=O)C2(NC(=O)Nc3ccc(F)cc3F)CCCCC2)CC1`, which Potency is on record?
A: 1.77 µM (active)

Q: For `CCOc1ccc(CCNC(=O)COC(=O)C2CCN(c3ccc(C(F)(F)F)cn3)CC2)cc1OCC`, which Potency is on record?
A: inactive

Q: For `CCOc1ccc(CCNC(=O)COC(=O)c2ccc(S(C)(=O)=O)cc2)cc1OCC`, which Potency is on record?
A: inactive

Q: For `COc1ccc(CCn2ccc(O)c(Cc3ccc(Cl)cc3)c2=O)cc1OC`, which Potency is on record?
A: 0.315 µM (active)

Q: Which Potency does the source give for `COc1ccc(CCNC(=O)CSc2nnc(CNc3ccc(Cl)cc3)o2)cc1OC` here?
A: inactive

Q: For `CCc1ccc(CN(C)C(=O)c2ccc3c(=O)n4c(nc3c2)CCC4)cc1`, which Potency is on record?
A: inactive

Q: For `CCN1CCN(Cc2ccc(NC(=O)c3ccc(C)c(NC(=O)c4c[nH]c5cc(C(F)(F)F)ccc5c4=O)c3)cc2C(F)(F)F)CC1`, which Potency is on record?
A: 8.88 µM (active)

Q: Which Potency does the source give for `COc1c(C)cc(C(=O)C2CCCN(C(=O)c3ccc4[nH]ccc4c3)C2)cc1C` (stereo not given) here?
A: 17.3 µM (active)

Q: Which Potency does the source give for `CC(C)OC(=O)c1cc2c(ccn2C)n1CC(=O)N(Cc1ccccc1)c1ccccc1` here?
A: 1.77 µM (active)

Q: With `CCOc1ccc(CCNC(=O)COC(=O)c2cccs2)cc1OCC` as the compound, how does the Potency read?
A: 3.15 µM (active)

Q: For `O=C(Nc1ccc(Cl)c(Cl)c1)Nc1ccc(Br)cc1F`, which Potency is on record?
A: 8.88 µM (active)

Q: For `CCOC(=O)C1(Cc2ccc(Cl)cc2)CCN(C(C)Cc2ccc(O)c(OC)c2)CC1` (stereo not given), which Potency is on record?
A: 11.2 µM (active)

Q: With `COc1ccc(N=NC2C(=O)N(c3ccccc3)N=C2C)cc1` (stereo not given) as the compound, how does the Potency read?
A: 14.1 µM (active)

Q: With `C[C@@H]1NS(=O)(=O)[C@H]2C[C@@H]3C=C[C@]2(O3)[C@H]1OC(=O)c1ccccc1Br` as the compound, how does the Potency read?
A: inactive

Q: With `CCOC(=O)C1CCN(C(=O)C2(NC(=O)Nc3ccccc3Cl)CCCCC2)CC1` as the compound, how does the Potency read?
A: 0.628 µM (active)

Q: With `CCN(CC)C(=O)c1sc2nc(-c3cccs3)cc(-c3cccs3)c2c1N` as the compound, how does the Potency read?
A: 7.91 µM (active)

Q: With `CCCCNc1cc(C)nc(NCc2ccccc2)n1` as the compound, how does the Potency read?
A: 7.91 µM (active)

Q: With `CCOc1ccc(CCNC(=O)c2cc3sccc3n2CC)cc1OCC` as the compound, how does the Potency read?
A: 0.199 µM (active)

Q: For `CC(C)(C)c1cc[n+](C2=C([O-])c3ccccc3C(=O)/C2=N\S(=O)(=O)c2cccs2)cc1`, which Potency is on record?
A: 28.1 µM (active)

Q: For `COC(=O)c1cc(C)sc1NC(=O)C1CC(=O)NN1Cc1ccccc1` (stereo not given), which Potency is on record?
A: 1.41 µM (active)

Q: With `COc1ccc(/C=C(\NC(=O)c2cccs2)C(=O)Nc2ccccc2C)cc1OC` as the compound, how does the Potency read?
A: 0.177 µM (active)

Q: With `CCOc1ccc(CCNC(=O)COC(=O)c2c(C)nn(-c3ccccc3)c2C)cc1OCC` as the compound, how does the Potency read?
A: 1.58 µM (active)

Q: For `COc1ccc(/C=C\C(=O)NCc2ccc3[nH]c(C)cc3c2)cc1OC`, which Potency is on record?
A: 4.45 µM (active)

Q: Which Potency does the source give for `CCC(C)(C)NC(=O)C(c1cccn1C)N(Cc1ccc(OC)cc1)C(=O)Cn1nnc2ccccc21` (stereo not given) here?
A: 2.5 µM (active)

Q: Which Potency does the source give for `CC(=O)c1cc(-c2ccccc2)n(CC(=O)N2CCC(C)CC2)c1C` here?
A: 1.58 µM (active)

Q: With `Cn1cc(CNCc2ccc(OC(F)(F)F)cc2)c(-c2ccc3c(c2)OCCO3)n1` as the compound, how does the Potency read?
A: 6.28 µM (active)
